Holding throughout (assay): DAPPL (digital affinity profiling via proximity ligation, sequencing); 10 mM Tris-HCl pH 7.5, 50 mM NaCl, 1 mM DTT, 4% glycerol, room temperature, 30 min; GST-TFs on glutathione beads, 16-mer random dsDNA library, 0.1% formaldehyde crosslink after washing; high values mean tight binding
The target in assay [1] is T1, FEV (Homo sapiens, UniProt Q99581 1-238).
T1 sequence: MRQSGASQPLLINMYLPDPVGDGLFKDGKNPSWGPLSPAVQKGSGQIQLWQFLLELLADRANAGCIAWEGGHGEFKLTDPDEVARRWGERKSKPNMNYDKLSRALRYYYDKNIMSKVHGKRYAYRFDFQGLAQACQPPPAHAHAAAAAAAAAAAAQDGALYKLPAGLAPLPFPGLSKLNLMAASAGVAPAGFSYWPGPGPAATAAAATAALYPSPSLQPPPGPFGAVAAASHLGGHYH
To be noted: protein: recombinant; tags: N-terminal GST; dsDNA, one strand shown. The gist of the method: (§1)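 Binding signal is defined as a hexamer's read frequency for one factor over its frequency for the tag-only sample. To obtain reads, GST-fused human transcription factors were expressed in yeast, captured on glutathione beads, barcoded with DNA and pooled with that sample. Pools met 200 nmole of a 16-mer random double-stranded DNA library in Tris/NaCl/DTT/glycerol buffer for 30 min at room temperature before washing, 0.1% formaldehyde crosslinking, proximity ligation (BsaI/T4 ligase, 1 h, 37 °C), PCR and Illumina NextSeq500 sequencing.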

In assay [2] the target is ETV5 (Homo sapiens, UniProt P41161 1-510). Conditions: protein: recombinant; tags: N-terminal GST; dsDNA, one strand shown. The procedure, abridged: as §1
Assay [3] addresses HSF1 (Homo sapiens, UniProt Q00613 1-529). To be noted: protein: recombinant; tags: N-terminal GST; chain copies: 3; dsDNA, one strand shown. The gist of the method:
as §1

Assay [4] addresses T2, SPIC (Homo sapiens, UniProt Q8N5J4 1-248).
T2 sequence: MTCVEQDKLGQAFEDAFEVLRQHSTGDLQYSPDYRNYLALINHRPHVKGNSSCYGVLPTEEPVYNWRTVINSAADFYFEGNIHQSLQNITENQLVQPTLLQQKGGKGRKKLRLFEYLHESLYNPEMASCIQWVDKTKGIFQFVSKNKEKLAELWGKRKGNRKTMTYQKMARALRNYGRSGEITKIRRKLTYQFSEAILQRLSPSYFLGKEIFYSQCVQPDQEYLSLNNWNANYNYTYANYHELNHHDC
Conditions: protein: recombinant; tags: N-terminal GST; dsDNA, one strand shown. The procedure, abridged:
as §1

In assay [5] the target is ELF4 (Homo sapiens, UniProt Q99607 1-663). Conditions: protein: recombinant; tags: N-terminal GST; dsDNA, one strand shown. The gist of the method:
as §1

Assay [6] addresses T3, ELK4 (Homo sapiens, UniProt P28324-2 1-405).
T3 sequence: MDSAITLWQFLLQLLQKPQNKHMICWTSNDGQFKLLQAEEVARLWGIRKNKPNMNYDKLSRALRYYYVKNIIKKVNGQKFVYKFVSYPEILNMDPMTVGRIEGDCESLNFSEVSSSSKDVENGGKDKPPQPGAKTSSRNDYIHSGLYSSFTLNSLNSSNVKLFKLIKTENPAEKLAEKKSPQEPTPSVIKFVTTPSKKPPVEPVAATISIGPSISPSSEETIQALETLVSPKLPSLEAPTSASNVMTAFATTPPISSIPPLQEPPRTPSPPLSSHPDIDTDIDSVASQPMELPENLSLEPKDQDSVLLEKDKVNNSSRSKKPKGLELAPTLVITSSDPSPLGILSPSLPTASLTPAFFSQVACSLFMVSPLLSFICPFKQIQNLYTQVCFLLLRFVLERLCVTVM
To be noted: protein: recombinant; tags: N-terminal GST; dsDNA, one strand shown. The procedure, abridged:
as §1

The target of assay [7] is T4, ETV2 (Homo sapiens, UniProt O00321 1-342).
T4 sequence: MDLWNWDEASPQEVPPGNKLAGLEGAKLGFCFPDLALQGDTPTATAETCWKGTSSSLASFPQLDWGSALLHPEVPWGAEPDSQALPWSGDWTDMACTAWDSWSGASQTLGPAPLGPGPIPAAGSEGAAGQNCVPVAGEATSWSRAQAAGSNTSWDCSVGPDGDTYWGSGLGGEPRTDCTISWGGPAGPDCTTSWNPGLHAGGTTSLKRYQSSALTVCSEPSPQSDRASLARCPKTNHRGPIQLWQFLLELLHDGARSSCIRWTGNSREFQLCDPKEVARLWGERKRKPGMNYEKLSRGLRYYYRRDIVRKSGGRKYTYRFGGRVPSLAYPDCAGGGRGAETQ
To be noted: protein: recombinant; tags: N-terminal GST; dsDNA, one strand shown. The gist of the method: as §1

Assay [8] has as its target T5, ELF3 (Homo sapiens, UniProt P78545 1-371).
T5 sequence: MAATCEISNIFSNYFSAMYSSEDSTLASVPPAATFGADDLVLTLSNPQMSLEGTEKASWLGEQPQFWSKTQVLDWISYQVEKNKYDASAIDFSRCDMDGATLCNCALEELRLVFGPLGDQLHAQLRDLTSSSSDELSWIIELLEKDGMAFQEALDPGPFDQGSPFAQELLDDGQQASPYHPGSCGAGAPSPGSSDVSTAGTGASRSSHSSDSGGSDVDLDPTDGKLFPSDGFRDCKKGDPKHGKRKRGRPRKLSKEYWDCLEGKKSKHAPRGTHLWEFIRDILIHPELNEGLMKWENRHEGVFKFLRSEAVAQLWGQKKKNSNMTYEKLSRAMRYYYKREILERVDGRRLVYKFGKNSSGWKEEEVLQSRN
Conditions: protein: recombinant; tags: N-terminal GST; dsDNA, one strand shown. The gist of the method:
as §1

Assay [9] has as its target CRX (Homo sapiens, UniProt O43186 1-299). To be noted: protein: recombinant; tags: N-terminal GST; dsDNA, one strand shown. The gist of the method:
as §1

For assay [10], the target named is ETV1 (Homo sapiens, UniProt P50549 1-477). To be noted: protein: recombinant; tags: N-terminal GST; dsDNA, one strand shown. The gist of the method: as §1
Assay [11] deals with T6, ERF (Homo sapiens, UniProt P50548 1-548).
T6 sequence: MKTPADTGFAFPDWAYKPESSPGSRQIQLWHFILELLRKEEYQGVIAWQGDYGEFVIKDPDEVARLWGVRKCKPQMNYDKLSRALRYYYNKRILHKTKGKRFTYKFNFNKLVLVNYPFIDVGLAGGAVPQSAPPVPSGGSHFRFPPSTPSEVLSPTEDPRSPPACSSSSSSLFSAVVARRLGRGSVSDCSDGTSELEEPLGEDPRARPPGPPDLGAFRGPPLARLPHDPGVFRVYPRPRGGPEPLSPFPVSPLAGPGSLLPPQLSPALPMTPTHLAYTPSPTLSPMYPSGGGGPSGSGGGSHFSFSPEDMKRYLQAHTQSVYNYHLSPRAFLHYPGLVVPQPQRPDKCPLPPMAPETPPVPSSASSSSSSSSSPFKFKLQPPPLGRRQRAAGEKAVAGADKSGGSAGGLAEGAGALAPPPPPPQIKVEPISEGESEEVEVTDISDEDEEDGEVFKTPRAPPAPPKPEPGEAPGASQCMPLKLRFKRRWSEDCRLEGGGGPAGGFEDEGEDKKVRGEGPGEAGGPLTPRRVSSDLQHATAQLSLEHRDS
To be noted: protein: recombinant; tags: N-terminal GST; dsDNA, one strand shown. The procedure, abridged:
as §1

The target in assay [12] is T7, ETV3L (Homo sapiens, UniProt Q6ZN32 1-361).
T7 sequence: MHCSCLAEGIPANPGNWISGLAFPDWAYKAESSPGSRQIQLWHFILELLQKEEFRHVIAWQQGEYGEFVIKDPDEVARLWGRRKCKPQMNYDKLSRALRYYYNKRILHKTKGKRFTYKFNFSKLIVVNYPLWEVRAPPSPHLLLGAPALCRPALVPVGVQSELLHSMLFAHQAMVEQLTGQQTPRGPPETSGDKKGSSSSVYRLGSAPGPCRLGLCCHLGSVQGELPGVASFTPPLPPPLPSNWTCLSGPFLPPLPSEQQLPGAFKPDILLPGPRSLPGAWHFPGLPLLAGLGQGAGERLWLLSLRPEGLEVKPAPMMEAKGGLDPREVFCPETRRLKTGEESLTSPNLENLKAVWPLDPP
To be noted: protein: recombinant; tags: N-terminal GST; dsDNA, one strand shown. The gist of the method: as §1

The target in assay [13] is T8, ETS2 (Homo sapiens, UniProt P15036 1-469).
T8 sequence: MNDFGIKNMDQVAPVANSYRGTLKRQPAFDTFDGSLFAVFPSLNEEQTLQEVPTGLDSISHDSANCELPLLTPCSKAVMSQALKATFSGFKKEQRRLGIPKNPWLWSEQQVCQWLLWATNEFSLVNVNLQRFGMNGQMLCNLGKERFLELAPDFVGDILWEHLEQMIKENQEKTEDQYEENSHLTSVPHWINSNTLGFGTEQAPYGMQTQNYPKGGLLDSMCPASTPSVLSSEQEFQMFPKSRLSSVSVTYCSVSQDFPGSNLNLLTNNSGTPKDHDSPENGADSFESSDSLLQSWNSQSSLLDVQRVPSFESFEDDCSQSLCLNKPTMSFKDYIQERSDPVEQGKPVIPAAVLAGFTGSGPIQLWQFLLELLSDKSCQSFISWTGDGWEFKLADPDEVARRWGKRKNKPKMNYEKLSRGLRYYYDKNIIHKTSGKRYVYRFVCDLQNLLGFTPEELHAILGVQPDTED
To be noted: protein: recombinant; tags: N-terminal GST; dsDNA, one strand shown. The gist of the method:
as §1

The target in assay [14] is T9, SPDEF (Homo sapiens, UniProt O95238 1-335).
T9 sequence: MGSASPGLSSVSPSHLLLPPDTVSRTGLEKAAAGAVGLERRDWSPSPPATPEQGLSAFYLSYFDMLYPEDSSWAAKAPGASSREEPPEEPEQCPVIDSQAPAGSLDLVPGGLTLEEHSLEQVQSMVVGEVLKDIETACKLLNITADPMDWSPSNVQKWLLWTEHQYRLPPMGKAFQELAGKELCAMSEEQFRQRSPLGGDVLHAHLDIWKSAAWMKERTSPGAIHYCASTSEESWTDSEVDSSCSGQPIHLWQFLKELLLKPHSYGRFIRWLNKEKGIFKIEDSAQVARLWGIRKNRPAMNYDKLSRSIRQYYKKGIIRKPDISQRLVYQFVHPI
To be noted: protein: recombinant; tags: N-terminal GST; dsDNA, one strand shown. The procedure, abridged:
as §1

Assay [15] deals with T10, ETV7 (Homo sapiens, UniProt Q9Y603 1-341).
T10 sequence: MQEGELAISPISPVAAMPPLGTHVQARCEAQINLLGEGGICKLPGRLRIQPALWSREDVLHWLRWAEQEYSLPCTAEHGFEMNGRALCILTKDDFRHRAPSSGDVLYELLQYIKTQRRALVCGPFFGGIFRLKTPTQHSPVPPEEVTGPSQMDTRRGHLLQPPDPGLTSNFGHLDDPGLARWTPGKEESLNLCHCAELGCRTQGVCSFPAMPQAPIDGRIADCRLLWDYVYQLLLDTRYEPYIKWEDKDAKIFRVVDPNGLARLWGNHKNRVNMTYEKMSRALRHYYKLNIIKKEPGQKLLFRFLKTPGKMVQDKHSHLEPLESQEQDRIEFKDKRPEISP
Conditions: protein: recombinant; tags: N-terminal GST; dsDNA, one strand shown. The gist of the method:
as §1

In assay [16] the target is T11, ELF5 (Homo sapiens, UniProt Q9UKW6-2 1-255).
T11 sequence: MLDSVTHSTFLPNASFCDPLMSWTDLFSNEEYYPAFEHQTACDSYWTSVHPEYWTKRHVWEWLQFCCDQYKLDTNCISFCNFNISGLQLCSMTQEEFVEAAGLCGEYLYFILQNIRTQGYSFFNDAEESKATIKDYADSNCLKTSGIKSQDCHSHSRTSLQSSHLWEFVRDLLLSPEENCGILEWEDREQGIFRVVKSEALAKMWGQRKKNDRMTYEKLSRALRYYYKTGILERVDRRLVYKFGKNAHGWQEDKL
To be noted: protein: recombinant; tags: N-terminal GST; dsDNA, one strand shown. The gist of the method: as §1

The target of assay [17] is T12, ETV3 (Homo sapiens, UniProt P41162-2 1-143).
T12 sequence: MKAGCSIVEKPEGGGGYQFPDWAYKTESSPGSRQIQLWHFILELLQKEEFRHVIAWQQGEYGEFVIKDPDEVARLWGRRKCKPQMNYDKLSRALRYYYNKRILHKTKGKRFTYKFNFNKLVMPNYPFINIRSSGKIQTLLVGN
To be noted: protein: recombinant; tags: N-terminal GST; dsDNA, one strand shown. The procedure, abridged:
as §1

Assay [18] has as its target ETV6 (Homo sapiens, UniProt P41212 1-452). To be noted: protein: recombinant; tags: N-terminal GST; dsDNA, one strand shown. The gist of the method:
as §1

ELF4, sequence (Q99607 whole entry): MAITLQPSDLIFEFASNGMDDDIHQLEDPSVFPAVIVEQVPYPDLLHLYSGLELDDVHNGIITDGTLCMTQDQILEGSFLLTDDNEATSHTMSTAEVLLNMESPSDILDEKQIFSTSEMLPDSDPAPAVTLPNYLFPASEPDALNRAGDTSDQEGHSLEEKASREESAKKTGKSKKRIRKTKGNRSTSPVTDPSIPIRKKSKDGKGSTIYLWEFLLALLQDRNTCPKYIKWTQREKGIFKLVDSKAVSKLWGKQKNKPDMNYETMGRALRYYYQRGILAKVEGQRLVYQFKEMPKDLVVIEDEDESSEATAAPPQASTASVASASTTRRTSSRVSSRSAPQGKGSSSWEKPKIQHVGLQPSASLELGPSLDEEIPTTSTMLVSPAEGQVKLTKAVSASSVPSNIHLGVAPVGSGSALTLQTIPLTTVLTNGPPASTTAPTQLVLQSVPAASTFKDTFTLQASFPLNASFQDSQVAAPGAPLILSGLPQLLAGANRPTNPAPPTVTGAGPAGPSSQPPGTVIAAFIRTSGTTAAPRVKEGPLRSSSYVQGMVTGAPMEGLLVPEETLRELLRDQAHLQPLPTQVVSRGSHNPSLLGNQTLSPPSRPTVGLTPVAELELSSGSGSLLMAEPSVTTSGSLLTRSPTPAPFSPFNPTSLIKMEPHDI
ETV6, sequence (P41212 whole entry): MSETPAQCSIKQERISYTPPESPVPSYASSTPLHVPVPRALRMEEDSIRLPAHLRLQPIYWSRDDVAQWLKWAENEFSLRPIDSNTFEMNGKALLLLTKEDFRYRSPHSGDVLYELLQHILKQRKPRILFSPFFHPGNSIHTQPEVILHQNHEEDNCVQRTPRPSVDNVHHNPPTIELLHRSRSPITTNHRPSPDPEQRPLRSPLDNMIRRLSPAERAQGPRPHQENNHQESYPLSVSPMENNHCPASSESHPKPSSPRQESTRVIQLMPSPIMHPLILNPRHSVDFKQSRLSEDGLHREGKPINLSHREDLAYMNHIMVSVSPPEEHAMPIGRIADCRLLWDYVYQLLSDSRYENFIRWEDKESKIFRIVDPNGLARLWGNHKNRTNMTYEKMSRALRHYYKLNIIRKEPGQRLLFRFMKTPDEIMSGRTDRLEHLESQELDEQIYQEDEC
HSF1, sequence (Q00613 whole entry): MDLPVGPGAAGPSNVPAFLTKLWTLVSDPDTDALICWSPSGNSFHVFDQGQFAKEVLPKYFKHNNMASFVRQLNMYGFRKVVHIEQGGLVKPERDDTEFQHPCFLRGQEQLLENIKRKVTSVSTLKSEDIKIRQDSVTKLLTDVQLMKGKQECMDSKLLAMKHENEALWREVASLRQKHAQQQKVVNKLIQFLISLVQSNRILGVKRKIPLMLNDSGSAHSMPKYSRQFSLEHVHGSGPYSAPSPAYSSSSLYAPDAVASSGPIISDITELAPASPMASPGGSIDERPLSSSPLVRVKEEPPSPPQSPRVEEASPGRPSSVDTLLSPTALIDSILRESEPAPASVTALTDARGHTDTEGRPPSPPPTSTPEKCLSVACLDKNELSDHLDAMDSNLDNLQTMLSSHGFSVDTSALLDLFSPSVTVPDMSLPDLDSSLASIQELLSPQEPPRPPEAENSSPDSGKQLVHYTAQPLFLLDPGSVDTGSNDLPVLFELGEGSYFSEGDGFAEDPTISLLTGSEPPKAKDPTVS
ETV1, sequence (P50549 whole entry): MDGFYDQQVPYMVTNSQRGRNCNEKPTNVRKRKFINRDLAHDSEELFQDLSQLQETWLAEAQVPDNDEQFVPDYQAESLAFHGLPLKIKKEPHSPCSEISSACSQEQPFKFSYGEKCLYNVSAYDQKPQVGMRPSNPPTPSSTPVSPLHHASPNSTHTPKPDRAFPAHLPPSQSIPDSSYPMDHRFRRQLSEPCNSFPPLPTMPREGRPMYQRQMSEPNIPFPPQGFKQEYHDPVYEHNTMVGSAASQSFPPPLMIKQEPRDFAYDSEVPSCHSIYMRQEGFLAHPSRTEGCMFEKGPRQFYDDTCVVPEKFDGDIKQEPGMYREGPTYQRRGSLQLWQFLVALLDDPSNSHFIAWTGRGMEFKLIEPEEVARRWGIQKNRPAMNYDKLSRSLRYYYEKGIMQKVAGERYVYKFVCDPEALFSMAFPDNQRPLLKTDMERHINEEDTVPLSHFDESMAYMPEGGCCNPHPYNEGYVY
ETV5, sequence (P41161 whole entry): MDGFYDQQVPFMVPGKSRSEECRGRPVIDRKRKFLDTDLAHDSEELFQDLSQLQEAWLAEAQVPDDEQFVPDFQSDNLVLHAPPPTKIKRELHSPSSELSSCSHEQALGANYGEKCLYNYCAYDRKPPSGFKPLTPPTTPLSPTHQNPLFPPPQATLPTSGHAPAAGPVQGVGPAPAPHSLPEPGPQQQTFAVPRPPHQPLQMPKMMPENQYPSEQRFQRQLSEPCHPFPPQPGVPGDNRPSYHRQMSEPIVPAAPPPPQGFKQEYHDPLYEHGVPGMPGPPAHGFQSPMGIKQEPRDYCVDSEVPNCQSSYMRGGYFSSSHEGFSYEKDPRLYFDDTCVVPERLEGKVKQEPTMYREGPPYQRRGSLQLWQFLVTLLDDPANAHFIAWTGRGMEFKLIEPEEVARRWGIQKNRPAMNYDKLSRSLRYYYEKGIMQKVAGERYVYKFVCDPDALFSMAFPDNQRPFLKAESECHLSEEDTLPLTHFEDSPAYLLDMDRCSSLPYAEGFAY
CRX, sequence (O43186 whole entry): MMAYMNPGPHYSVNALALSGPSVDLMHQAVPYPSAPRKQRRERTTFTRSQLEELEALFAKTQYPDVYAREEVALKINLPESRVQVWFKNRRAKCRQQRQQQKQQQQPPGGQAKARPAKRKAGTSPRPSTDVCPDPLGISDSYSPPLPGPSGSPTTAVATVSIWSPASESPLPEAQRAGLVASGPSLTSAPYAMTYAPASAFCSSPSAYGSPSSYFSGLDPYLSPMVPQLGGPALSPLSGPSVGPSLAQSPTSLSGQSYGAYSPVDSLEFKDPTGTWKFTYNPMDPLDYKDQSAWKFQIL

In the case of CTCGAC, the binding signal in assay [1] is 1.41 fold enrichment (6-mer frequency, TF over GST control); in [2], 1.47 fold enrichment (6-mer frequency, TF over GST control); in [3], 1.77 fold enrichment (6-mer frequency, TF over GST control); in [4], 1.58 fold enrichment (6-mer frequency, TF over GST control); in assay [5], 1.58 fold enrichment (6-mer frequency, TF over GST control); in assay [6] it was 1.49 fold enrichment (6-mer frequency, TF over GST control). Further, the binding signal in assay [7] is 1.39 fold enrichment (6-mer frequency, TF over GST control); in assay [8] it was 1.31 fold enrichment (6-mer frequency, TF over GST control); in [9], 1.32 fold enrichment (6-mer frequency, TF over GST control); in assay [10], 1.58 fold enrichment (6-mer frequency, TF over GST control); in assay [11] it was 1.48 fold enrichment (6-mer frequency, TF over GST control); in assay [12], 1.37 fold enrichment (6-mer frequency, TF over GST control). The binding signal in assay [13] was 1.45 fold enrichment (6-mer frequency, TF over GST control); in [14], 1.42 fold enrichment (6-mer frequency, TF over GST control); in assay [15] it was 1.37 fold enrichment (6-mer frequency, TF over GST control); in assay [16], 1.38 fold enrichment (6-mer frequency, TF over GST control); in assay [17] it was 1.45 fold enrichment (6-mer frequency, TF over GST control); in assay [18], 1.63 fold enrichment (6-mer frequency, TF over GST control).
